{"source": "PubChem BioAssay AID1789", "about": "(The Scripps Research Institute Molecular Screening Center, 2009)", "note": "Among all 290,000 compounds or so, about 2,700 (0.93%) were called active. The sample holds actives, similar compounds and a random draw of the others, so the mix is not that of the screen. Values without a mark were called inactive.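 How the source made its calls: active means inhibition above the screen-wide mean plus 3 SD, computed separately per campaign (cut at about 16% in these data); inactive means the rest.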", "data": [{"system": "Heat shock protein HSP 90 (rabbit reticulocyte lysate; luciferase refolding)", "experiment": "inhibitors of HSP90 chaperone activity – cell lysate, luminescence, primary screen (AID 1789);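 further: 0% = DMSO wells and 100% = 60 µM geldanamycin wells; inhibitors lower the luminescence because luciferase stays unfolded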", "settings": "3 h, at 5.6 µM, hits give high values", "values": [{"smiles": "COc1cc(CNC2CCCC2)c(Br)cc1OCc1ccccc1", "inhibition": "-1.4%"}, {"smiles": "Cc1cc(C)cc(C(=O)OCC(=O)NCCNC(=O)COC(=O)c2cc(C)cc(C)c2)c1", "inhibition": "-1.1%"}, {"smiles": "CCOc1ccc(N/C=C/C(=O)c2ccccc2)cc1", "inhibition": "51% (active)"}, {"smiles": "COc1cc(C(=O)OCC(=O)NC(C)CCc2ccccc2)cc(OC)c1OC", "note": "(stereo not given)", "inhibition": "0.2%"}, {"smiles": "O=c1c2ccccc2ncn1/N=C/c1ccccc1", "inhibition": "16.4% (active)"}, {"smiles": "Cc1nc2cc(NC(=O)Nc3cccc(F)c3)ccc2n1C", "inhibition": "42.2% (active)"}, {"smiles": "Cc1sc2ncn(CC(=O)NCCCC(=O)N3CCN(c4ccccc4F)CC3)c(=O)c2c1C", "inhibition": "-3.37%"}, {"smiles": "NC(=O)Cc1ccc2sc(-c3ccccc3)nc2c1", "inhibition": "16.4% (active)"}, {"smiles": "O=C(N/N=C/c1ccoc1)c1ccc(Cl)cc1Cl", "inhibition": "-0.55%"}, {"smiles": "Cn1cccc1-c1nc2ccccc2n1C", "inhibition": "2.48%"}, {"smiles": "COc1ccc(C2NC(=S)NC3=C2CCc2ccccc23)cc1OC", "note": "(stereo not given)", "inhibition": "-4.91%"}, {"smiles": "COc1ccccc1C(=O)Nc1cccc(C(=O)N2CCOCC2)c1", "inhibition": "-1.04%"}, {"smiles": "COc1ccc(CNC(=O)/C(C#N)=C/c2cccc(OC)c2OC)cc1", "inhibition": "31.1% (active)"}, {"smiles": "Cc1ccc(C(=O)OC(C)CN2CCOCC2)cc1", "note": "(stereo not given)", "inhibition": "-4.23%"}, {"smiles": "N#Cc1ccccc1S(=O)(=O)N1CCN(C(=O)c2cc(-c3ccccc3)nn2-c2ccccc2)CC1", "inhibition": "4.37%"}, {"smiles": "CCn1c(=O)c(=O)[nH]c2c(=O)oc3ccc(S(=O)(=O)Nc4ccc(OC)cc4)cc3c21", "inhibition": "1.48%"}, {"smiles": "CCc1ccc(NC(=O)CN2CCC(C(=O)c3ccc(OC)cc3)CC2)cc1", "inhibition": "0.9%"}, {"smiles": "Cc1ccc(-n2cc3ccc([N+](=O)[O-])cc3n2)cc1", "inhibition": "9.46%"}, {"smiles": "O=C(NCCc1ccc(Cl)cc1Cl)c1cc([N+](=O)[O-])c[nH]c1=O", "inhibition": "-4.08%"}, {"smiles": "O=C(Cc1ccsc1)N1CCN(S(=O)(=O)c2cc(C(F)(F)F)cc(C(F)(F)F)c2)CC1", "inhibition": "-2.85%"}, {"smiles": "Cc1ccc(SCC(=O)NC(=O)NCc2ccco2)c(C)c1", "inhibition": "16.6% (active)"}, {"smiles": "COc1cc(NS(=O)(=O)c2ccc3ccccc3c2)c2ncccc2c1", "inhibition": "17.1% (active)"}, {"smiles": "CCc1nc(N2CCN(C(C)=O)CC2)c2c3c(sc2n1)CCCC3", "inhibition": "0.58%"}, {"smiles": "COc1cc(C2CC(=O)c3cnc(NC(C)=O)nc3C2)cc(OC)c1OC", "note": "(stereo not given)", "inhibition": "-1.32%"}, {"smiles": "CC(C)Nc1ccc(-n2nc3ccccc3[n+]2[O-])cc1", "inhibition": "20.2% (active)"}, {"smiles": "COc1ccccc1Cc1nc(-c2ccc(C)cc2)no1", "inhibition": "3.61%"}, {"smiles": "O=C(Nn1cnc2ccccc2c1=O)c1ccccc1", "inhibition": "-3.95%"}, {"smiles": "CCOc1ccccc1C(=O)NCCCn1ccnc1", "inhibition": "2.74%"}, {"smiles": "CCn1c(CC(=O)Nc2ccccc2C)nnc1SCC(=O)NC1=NCCS1", "inhibition": "3.37%"}, {"smiles": "O=C(O)c1ccc(N/N=C/c2ccc3ncccc3c2)cc1", "inhibition": "16.2% (active)"}, {"smiles": "CCC1(CC)NC(=O)N(Cc2nc3ccccc3s2)C1=O", "inhibition": "1.16%"}, {"smiles": "CCc1c(C)sc(NC(=O)/C=C/c2ccc3c(c2)OCO3)c1C(=O)OC", "inhibition": "-8.23%"}, {"smiles": "COc1ccc(/C=N/NC(=O)c2ccc3c(c2)OCCO3)c(OC)c1", "inhibition": "2.94%"}, {"smiles": "Cc1ccc(C(=O)Nc2ccc(C)c(S(=O)(=O)N(C)C)c2)s1", "inhibition": "0.01%"}, {"smiles": "CCOc1ccc(-n2c(SCC(N)=O)nnc2-c2ccco2)cc1", "inhibition": "7.02%"}]}]}
